In PubChem BioAssay (NCATS) one finds outcome and Potency data, which are given here for 35 molecules.

For test [1], the target named is Beta-2 adrenergic receptor (Homo sapiens) (UniProt P07550). The test is described as follows: qHTS validation assay of beta-arrestin-biased ligands of beta2-adrenergic receptor (AID 485366). The procedure, abridged: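 Tango cells (recombinant beta2-AR with recombinant beta-arrestin; recruitment releases tTA driving luciferase) were treated with compounds titrated up to 46 microM for 18 hr at 37 degrees C. Luminescence gave %Activity, and concentration-response curves were curve-classified.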
Sequence of Beta-2 adrenergic receptor (Homo sapiens) (P07550 whole entry, looked up): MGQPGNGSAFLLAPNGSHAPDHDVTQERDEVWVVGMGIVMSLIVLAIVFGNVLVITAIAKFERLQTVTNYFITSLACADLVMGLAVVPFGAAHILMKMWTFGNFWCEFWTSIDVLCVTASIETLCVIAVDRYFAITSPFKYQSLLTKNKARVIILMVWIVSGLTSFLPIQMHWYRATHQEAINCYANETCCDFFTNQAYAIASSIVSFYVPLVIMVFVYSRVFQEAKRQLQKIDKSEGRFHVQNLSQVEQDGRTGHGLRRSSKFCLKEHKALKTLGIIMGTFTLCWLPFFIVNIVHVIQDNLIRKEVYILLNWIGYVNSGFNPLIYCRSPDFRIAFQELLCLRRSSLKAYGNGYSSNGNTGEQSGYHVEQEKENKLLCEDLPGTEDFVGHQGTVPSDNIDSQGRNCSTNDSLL

Test [2] deals with ATP-dependent 6-phosphofructokinase (Trypanosoma brucei brucei) (UniProt O15648). The test is described as follows: qHTS Validation Assay to Find Inhibitors of T. brucei phosphofructokinase (AID 485368). The settings on record: T. brucei PFK enzyme assay, qHTS 7-point titration; at 57.5 µM (top of the series). An outline of the steps: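 Compounds (up to 57 uM, titration series) were pinned into substrate buffer, then 1.25 nM PFK added; after 45 min at room temperature, ADP product was quantified by ADP-Glo luminescence and concentration-response curves fitted.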
Sequence of ATP-dependent 6-phosphofructokinase (Trypanosoma brucei brucei) (O15648 whole entry, looked up): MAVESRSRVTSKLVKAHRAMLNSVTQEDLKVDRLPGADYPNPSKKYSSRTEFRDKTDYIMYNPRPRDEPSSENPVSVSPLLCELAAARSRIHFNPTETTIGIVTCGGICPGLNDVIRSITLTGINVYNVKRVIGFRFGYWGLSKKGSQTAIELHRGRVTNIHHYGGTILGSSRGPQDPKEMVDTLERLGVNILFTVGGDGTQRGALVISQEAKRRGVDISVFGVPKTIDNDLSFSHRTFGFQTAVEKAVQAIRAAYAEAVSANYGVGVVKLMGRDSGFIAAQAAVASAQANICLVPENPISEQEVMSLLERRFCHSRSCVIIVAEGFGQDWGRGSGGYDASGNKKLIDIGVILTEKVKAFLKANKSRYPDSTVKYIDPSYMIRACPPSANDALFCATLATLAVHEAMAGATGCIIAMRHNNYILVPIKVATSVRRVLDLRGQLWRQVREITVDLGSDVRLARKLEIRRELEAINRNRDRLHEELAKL

Test [3] deals with Thioredoxin reductase 1, cytoplasmic (Rattus norvegicus) (UniProt O89049). The test is described as follows: qHTS Assay for Substrates of Mammalian Selenoprotein Thioredoxin Reductase 1 (TrxR1) (AID 488772).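 Note: NADPH fluorescence in the first read after selenite addition and not the 8 min delta; a drop in NADPH fluorescence below the no-compound background marks a TrxR1 substrate.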 The procedure, abridged: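 Quantitative HTS in Tris-HCl buffer at pH 7.5 with EDTA and Tween-20, using rat TrxR1, 400 uM NADPH and 400 uM selenite (final). A fall in initial NADPH fluorescence relative to background marked substrate behaviour.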
Sequence of Thioredoxin reductase 1, cytoplasmic (Rattus norvegicus) (O89049 whole entry, looked up): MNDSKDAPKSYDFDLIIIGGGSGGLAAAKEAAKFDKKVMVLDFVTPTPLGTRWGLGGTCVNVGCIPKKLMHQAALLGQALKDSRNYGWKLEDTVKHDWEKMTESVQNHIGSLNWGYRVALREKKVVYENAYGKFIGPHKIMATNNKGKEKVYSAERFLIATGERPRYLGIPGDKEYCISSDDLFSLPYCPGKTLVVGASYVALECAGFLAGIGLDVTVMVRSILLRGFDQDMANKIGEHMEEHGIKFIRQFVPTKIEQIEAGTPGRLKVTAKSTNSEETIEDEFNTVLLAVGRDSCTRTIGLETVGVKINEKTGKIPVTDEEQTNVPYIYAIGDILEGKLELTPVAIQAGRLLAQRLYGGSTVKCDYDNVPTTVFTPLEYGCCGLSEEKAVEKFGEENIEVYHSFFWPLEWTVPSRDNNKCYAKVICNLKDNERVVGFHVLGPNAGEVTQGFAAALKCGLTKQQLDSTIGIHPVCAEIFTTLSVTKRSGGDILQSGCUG
(In general: qHTS replaces the single test concentration by a dilution series.)

For test [4] the target is unchanged. The test is described as follows: qHTS Assay for Inhibitors of Mammalian Selenoprotein Thioredoxin Reductase 1 (TrxR1) (AID 488773). Note: nearly all actives have a fitted effect of over 40% in size. Note: potency is the fitted concentration of half-maximal effect. The settings on record: Potency: inhibition. An outline of the steps: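 Steps: enzyme (90 nM) plus NADPH (400 uM final), 5 min at ~22 deg C; compound added, 15 min; selenite (400 uM final) added; fluorescence followed for 8 min. Concentration-response curves derived from the normalized delta values.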

The target in test [5] is Flap endonuclease 1 (Homo sapiens) (UniProt P39748). The test is described as follows: qHTS Validation Assay for the Inhibitors of Human Flap endonuclease 1 (FEN1) (AID 488816). Note: potency is the fitted concentration of half-maximal effect. An outline of the steps:
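Readings taken at 0 and 15 min after starting the reaction with 50 nM (final) substrate supplied the signal. Compounds had first sat with 10 nM FEN1 reagent for 15 min at room temperature. Values come from Hill-equation concentration-response fits.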

Test [6] deals with M-phase phosphoprotein 8 (Homo sapiens) (UniProt Q99549). The test is described as follows: qHTS Validation Assay for Inhibitors for MPP8 Chromodomain Interactions with Methylated Histone Tails (AID 488949). Note: nearly all actives have a fitted effect of over 55% in size. Note: potency is the fitted concentration of half-maximal effect. An outline of the steps: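 Chemiluminescent proximity assay: histidine-tag capture via nickel acceptor beads, biotin peptide via streptavidin donor beads. Protein and peptide each at 50 nM, pH 7.4, with 30 min incubations at room temperature for complex formation, compound exposure and bead binding.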
Sequence of M-phase phosphoprotein 8 (Homo sapiens) (Q99549 whole entry, looked up): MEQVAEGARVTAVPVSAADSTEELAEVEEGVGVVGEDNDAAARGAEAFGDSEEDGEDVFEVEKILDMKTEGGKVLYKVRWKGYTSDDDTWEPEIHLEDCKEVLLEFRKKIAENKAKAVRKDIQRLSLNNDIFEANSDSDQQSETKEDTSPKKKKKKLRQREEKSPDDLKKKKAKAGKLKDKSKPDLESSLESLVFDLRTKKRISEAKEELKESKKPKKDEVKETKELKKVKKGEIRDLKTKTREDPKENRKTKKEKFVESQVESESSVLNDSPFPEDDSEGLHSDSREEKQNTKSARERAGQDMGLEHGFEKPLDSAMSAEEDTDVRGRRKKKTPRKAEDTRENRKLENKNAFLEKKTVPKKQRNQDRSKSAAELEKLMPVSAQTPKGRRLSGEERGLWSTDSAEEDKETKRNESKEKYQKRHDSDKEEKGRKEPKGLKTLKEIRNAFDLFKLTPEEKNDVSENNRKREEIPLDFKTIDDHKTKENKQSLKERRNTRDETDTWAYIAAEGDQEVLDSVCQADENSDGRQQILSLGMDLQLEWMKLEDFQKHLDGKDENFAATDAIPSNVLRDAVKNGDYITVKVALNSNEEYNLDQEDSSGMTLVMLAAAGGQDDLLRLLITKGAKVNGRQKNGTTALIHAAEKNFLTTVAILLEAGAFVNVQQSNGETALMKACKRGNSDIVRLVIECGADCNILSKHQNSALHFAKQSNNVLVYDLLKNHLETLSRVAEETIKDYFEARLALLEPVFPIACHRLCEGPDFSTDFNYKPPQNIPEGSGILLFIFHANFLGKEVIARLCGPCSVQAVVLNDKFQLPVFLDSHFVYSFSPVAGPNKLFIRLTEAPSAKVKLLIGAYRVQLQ

Test [7] has as its target Chromobox protein homolog 1 (Homo sapiens) (UniProt P83916). The test is described as follows: qHTS Validation Assay for Inhibitors of HP1-beta Chromodomain Interactions with Methylated Histone Tails (AID 488953). Note: nearly all actives have a fitted effect of over 50% in size. Note: potency is the fitted concentration of half-maximal effect. The procedure, abridged:
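50 nM HP1-beta + 50 nM biotin-H3(1-18)K9me3, PBS pH 7.4, 0.01% Tween-20, 30 min RT; compound added, 30 min RT; AlphaScreen beads 10 ug/mL final, 30 min dark; luminescence read.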

The nature of test [8]: Quantitative high throughput screen for delayed death inhibitors of the malarial parasite plastid, 96 hour incubation (AID 488745). Note: nearly all actives have a fitted effect of over 70% in size. Note: potency is the fitted concentration of half-maximal effect. An outline of the steps: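 Infected erythrocytes were added to compound in Albumax-supplemented RPMI 1640 at 0.1% parasitemia and 2% hematocrit (final), incubated 96 h at 37 C under 5% CO2, then luciferase reagent was added and luminescence measured.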

Test [9] in a line: Quantitative high throughput screen for delayed death inhibitors of the malarial parasite plastid, 48 hour incubation (AID 488752). Note: nearly all actives have a fitted effect of over 65% in size. The procedure, abridged: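 Readout is firefly luciferase luminescence from a reporter integrated into the parasite genome, with lower signal taken as inhibited growth. Infected red cells (0.1% parasitemia, 2% hematocrit final) are cultured with compound for one 48 h cycle at 37 C.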

The target in test [10] is Methanococcus maripaludis chaperonin (MmCpn) (UniProt Q6LX38). The test is described as follows: High-Throughput Screening for Modulators of Cytosolic Chaperonin Activity: MmCpn Primary Screen (AID 488978). The procedure, abridged:
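HTRF readout (320 nm excitation, 590/665 nm emission) of ADP generated by 50 nM MmCpn hydrolysing 30 uM ATP during 10 min at 37C; compound preincubated 5 min RT.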

Results filed as inconclusive are left out. Where a structure was tested more than once in an assay, its records may differ in their call. Active and inactive are the calls of the source. Calls come from the whole dose curve; as a rule, active = well fitted curve in the direction sought with a large enough effect; inconclusive = small, poorly fitted or top-dose-only effect, or another doubt; inactive = no such curve, though single readings can be large; an effect the other way counts as inactive or inconclusive.

Sequence of Chromobox protein homolog 1 (Homo sapiens) (P83916 whole entry, looked up): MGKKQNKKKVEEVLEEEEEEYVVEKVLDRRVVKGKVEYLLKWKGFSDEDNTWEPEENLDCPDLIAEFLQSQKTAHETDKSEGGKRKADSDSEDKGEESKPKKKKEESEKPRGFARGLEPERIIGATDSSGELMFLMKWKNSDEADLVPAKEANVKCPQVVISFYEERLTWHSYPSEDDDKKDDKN
Sequence of Flap endonuclease 1 (Homo sapiens) (P39748 whole entry, looked up): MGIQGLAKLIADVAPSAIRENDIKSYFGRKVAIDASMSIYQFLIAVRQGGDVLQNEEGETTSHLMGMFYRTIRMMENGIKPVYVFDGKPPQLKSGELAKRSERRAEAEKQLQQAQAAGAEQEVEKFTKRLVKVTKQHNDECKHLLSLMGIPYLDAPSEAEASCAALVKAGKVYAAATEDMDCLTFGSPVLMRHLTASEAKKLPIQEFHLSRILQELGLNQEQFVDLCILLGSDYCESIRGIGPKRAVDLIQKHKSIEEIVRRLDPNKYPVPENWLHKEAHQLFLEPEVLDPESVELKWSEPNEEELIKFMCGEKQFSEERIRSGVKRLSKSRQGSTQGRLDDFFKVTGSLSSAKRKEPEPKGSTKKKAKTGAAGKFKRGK
Sequence of Methanococcus maripaludis chaperonin (MmCpn) (Q6LX38 1-543): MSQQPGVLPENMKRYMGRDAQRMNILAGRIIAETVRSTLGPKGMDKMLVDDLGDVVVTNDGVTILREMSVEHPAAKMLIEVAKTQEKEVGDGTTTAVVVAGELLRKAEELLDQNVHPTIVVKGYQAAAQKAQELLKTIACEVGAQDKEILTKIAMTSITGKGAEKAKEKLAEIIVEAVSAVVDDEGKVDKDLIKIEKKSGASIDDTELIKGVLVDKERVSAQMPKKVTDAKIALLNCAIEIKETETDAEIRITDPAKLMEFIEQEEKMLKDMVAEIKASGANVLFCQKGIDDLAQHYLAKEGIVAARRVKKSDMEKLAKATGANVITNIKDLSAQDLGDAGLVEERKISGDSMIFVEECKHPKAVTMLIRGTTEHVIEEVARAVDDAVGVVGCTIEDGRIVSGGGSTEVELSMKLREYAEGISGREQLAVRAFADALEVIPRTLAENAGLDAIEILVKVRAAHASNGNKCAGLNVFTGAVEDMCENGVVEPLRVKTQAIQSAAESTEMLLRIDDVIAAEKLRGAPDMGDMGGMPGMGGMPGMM

As for `Cc1c(C(=O)c2cccc3ccccc23)c2cccc3c2n1[C@H](CN1CCOCC1)CO3`, the molecule was called inactive in [1], in test [2] and in [3]. Also, the Potency result in [4], in test [5] and in test [6] was “inactive” throughout. The Potency in test [7] is 6 nM (active).

Take `NCCc1c[nH]c2ccc(O)cc12`: the call in [1], in test [2], in test [3] and in test [10] was inactive. Further, the Potency entry in [8], in test [9], in [4], in [5], in test [6] and in test [7] was “inactive” throughout.

Turning to `CC[C@@H](C(N)=O)N1CCCC1=O`, the result in [1], in test [2], in [3] and in test [10] was inactive. Further, the Potency entry in [4], in test [5], in test [6] and in [7] was “inactive” throughout.

For the molecule `S=C(NC1CCCCC1)N1CCC(c2cnc[nH]2)CC1`, the result in test [1], in test [2], in test [3] and in test [10] was inactive. Further, the Potency entry in test [8], in test [4], in [5] and in test [6] was “inactive” throughout.

With `CNCCc1ccc(O)c(O)c1`, the result in test [1], in [3] and in test [10] was inactive. Besides, the Potency result in test [8] and in test [6] was “inactive” in each case. Further, the Potency in [4] was 13.4 µM (active); in test [5], 2.99 µM (active).

Regarding `CCn1cc(C(=O)O)c(=O)c2cc3c(cc21)OCO3`, the molecule was called inactive in [3]. In addition, the Potency in [7] was 6.7 nM (active).

Take `O=C1CCCN1CC#CCN1CCCC1`: the call in test [1], in test [3] and in test [10] was inactive. The Potency result in [8], in test [4], in test [5], in test [6] and in test [7] was “inactive” in each case.

For `c1ccc(CCCN2CCN(CCOC(c3ccccc3)c3ccccc3)CC2)cc1`, the outcome in test [1], in [3] and in test [10] was inactive. The Potency in test [8] is 2.08 µM (active); in test [6], 39.8 µM (active); in test [7] it was 8.4 nM (active). Moreover, the Potency result in test [4] and in [5] was “inactive” each time.

As for `C#CCOC(=O)C1=CCCN(C)C1`, the call in [1], in test [3] and in [10] was inactive. Moreover, the Potency entry in [8], in test [4], in [5], in [6] and in test [7] was “inactive” in each case.

Regarding `Cn1cnc(CCN)c1`, the molecule was called inactive in test [1], in test [3] and in [10]. The Potency result in [8], in test [4], in [5], in test [6] and in test [7] was “inactive” in each case.

On to `CC(=O)[C@H]1CCC2C3CC[C@H]4C[C@H](O)CC[C@]4(C)C3CC[C@@]21C` (stereo not given in full), for which the result in test [1], in test [3] and in test [10] was inactive. Further, the Potency entry in [8], in test [4], in [5], in test [6] and in test [7] was “inactive” each time.

In the case of `C=CCN1CC[C@]23CCCCC2[C@H]1Cc1ccc(O)cc13` (stereo not given in full), the outcome in test [1], in test [3] and in test [10] was inactive. In addition, the Potency entry in test [8], in [4], in [5], in test [6] and in test [7] was “inactive” in each case.

Turning to `NCc1cc(=O)[nH]o1`, the outcome in test [1], in test [3] and in [10] was inactive. Also, the Potency result in test [8], in test [4], in [5], in [6] and in test [7] was “inactive” throughout.

Take `C/C=C(/C)C(=O)O[C@H]1C(C)=C2[C@H]([C@@H]1OC(=O)CCCCCCC)[C@@](C)(OC(C)=O)C[C@H](OC(=O)CCC)[C@@]1(O)[C@H]2OC(=O)[C@@]1(C)O`: the call in test [1] and in test [10] was inactive. For the same molecule, the Potency entry in test [5], in [6] and in test [7] was “inactive” in each case.

On to `CC(C)Oc1cccnc1N(C)C1CCN(Cc2ccccc2)CC1`, for which the result in test [1], in test [3] and in test [10] was inactive. The Potency entry in test [8], in test [4], in test [5] and in [6] was “inactive” in each case.

For the molecule `CC[C@@H]1C(=O)OC[C@@H]1Cc1cncn1C`, the Potency result in test [8] and in test [6] was “inactive” throughout.

For `C[N+]1(C)C2CC(OC(=O)[C@H](CO)c3ccccc3)CC1C1OC12` (stereo not given in full), the call in test [2] was inactive. The Potency result in test [5] and in test [6] was “inactive” in each case. Besides, the Potency in test [7] was 7.5 nM (active) and inactive.

As to `CC(=O)NCCc1c[nH]c2ccccc12`, the result in [1], in test [3] and in test [10] was inactive. For the same molecule, the Potency result in [8], in [4], in test [5] and in test [6] was “inactive” in each case.

`CN[C@@H](C)[C@H](O)c1ccccc1`: in [6], the Potency was 3.55 µM (active).

Consider `CC1=NN=C(c2ccc(N)cc2)c2cc3c(cc2C1)OCO3`, for which the molecule was classed as inactive in test [1], in [3] and in [10]. Further, the Potency entry in test [8], in test [4], in test [5], in test [6] and in test [7] was “inactive” throughout.

For the molecule `c1ccc2sc(C3(N4CCCCC4)CCCCC3)cc2c1`, the molecule was called inactive in test [1], in test [3] and in test [10]. Moreover, the Potency entry in [4], in test [5], in test [6] and in test [7] was “inactive” each time.

For the molecule `CN[C@@H]1C[C@@H](c2ccc(Cl)c(Cl)c2)c2ccccc21`, the result in [1], in test [3] and in [10] was inactive. In addition, the Potency result in test [4], in test [6] and in test [7] was “inactive” in each case.

For the molecule `C[C@]12N[C@H](Cc3ccccc31)c1ccccc12`, the outcome in [1], in test [3] and in [10] was inactive. Moreover, the Potency entry in test [8], in test [4], in test [5] and in [6] was “inactive” each time. For the same molecule, the Potency in test [7] is 7.5 nM (active).

As for `NCCc1c[nH]c2ccccc12`, the molecule was classed as inactive in [1], in [3] and in test [10]. Besides, the Potency result in test [8], in [4], in test [5], in test [6] and in test [7] was “inactive” each time.

For the molecule `COc1ccc2c(c[n+](C)c3c4cc5c(cc4ccc23)OCO5)c1OC`, the call in test [1], in test [3] and in test [10] was inactive. In addition, the Potency entry in test [8], in [4] and in [6] was “inactive” each time.

As for `CCCN(CCC)C1CCc2ccc(O)cc2C1` (stereo not given), the call in test [1] and in [10] was inactive. Also, the Potency result in test [8], in test [4], in [5], in test [6] and in test [7] was “inactive” in each case.

As for `CC(C)NC(C)Cc1ccc(I)cc1` (stereo not given), the call in test [1], in test [3] and in test [10] was inactive. In addition, the Potency entry in test [4], in test [5], in [6] and in test [7] was “inactive” each time.

With `CC(Cc1ccc(O)cc1)NCC(O)c1cc(O)cc(O)c1` (stereo not given), the Potency result in test [8], in test [4], in [6] and in test [7] was “inactive” throughout. In addition, the outcome in test [3] and in [10] was inactive.

Consider `NC(=O)CN1CC(O)CC1=O` (stereo not given), for which the molecule was called inactive in test [1], in [3] and in [10]. The Potency result in [8], in [4], in test [6] and in test [7] was “inactive” in each case.

Regarding `C[N+](C)(C)CC(=O)O`, the Potency entry in test [5] and in test [6] was “inactive” in each case.

Consider `NC1CCc2cc(O)c(O)cc2C1` (stereo not given), for which the molecule was called inactive in test [1], in test [3] and in [10]. For the same molecule, the Potency result in test [8] was “inactive”. For the same molecule, the Potency in test [6] is 79.4 µM (active).

`Cc1nccc2c1[nH]c1ccccc12`: the outcome in [1], in test [3] and in test [10] was inactive. For the same molecule, the Potency result in test [8], in [4], in test [6] and in [7] was “inactive” in each case.

`Clc1ccc(C(c2ccc(Cl)cc2)n2cc[n+](CC(OCc3ccc(Cl)cc3Cl)c3ccc(Cl)cc3Cl)c2)cc1` (stereo not given): the Potency result in test [5] was “inactive”. The Potency in test [6] was 35.5 µM (active) and inactive; in test [7] it was 50100 nM (active).

With `Cc1nc(-c2ccc(-c3ccc(C(=O)N4CCc5cc6c(cc54)C4(CCN(C)CC4)CO6)cc3)c(C)c2)no1`, the Potency in test [6] is 11.2 µM (active).

Turning to `NC(N)=NOCCC(N)C(=O)O` (stereo not given), the molecule was called inactive in test [1], in test [3] and in test [10]. The Potency entry in test [8], in test [4], in test [5], in test [6] and in [7] was “inactive” in each case.
